Source: PubChem BioAssay (several laboratories)
Efflux pump inh = blocks antifungal efflux pumps in multiplex yeast assay; S. cerevisiae Candida pump triplex, Nile Red efflux; inhibition, % at 10 µM; hit rate 0.44% among 330,000;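 active = plate passing quality check with inhibition over a set limit, or well fluorescence over plate mean plus 4 SD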;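 note: Nile Red retained in pooled yeast measured as flow cytometry median fluorescence; 0% = buffer negative control and 100% = Enniatin B positive control; higher means more Nile Red kept so more efflux inhibition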
NPR1 activator = GC-A (human) enzyme activation. P16066. HEK293 GC-A cells, cGMP TR-FRET, EC30 ANP; 0% at EC30 ANP, 100% saturating ANP. activation, % at 10 µM. hit rate 0.14% among 370,000; in the data active = activation above about 40%
Rce1 inhib = inhibitors of yeast Ras-converting enzyme. yeast membranes, quenched prenylated peptide cleavage fluorescence. calls only. Q03530. hit rate 0.27% among 290,000;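 active = fall in fluorescence gain of 50% or more versus controls, with final raw signal at or below 3038400; inconclusive = same 50% fall but final raw signal above 3038400; inactive = fall in fluorescence gain under 50%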;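 note: plate controls were neutral control wells for no effect and wells lacking membranes for full effect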
NSD2 HMT inh = NSD2 (human) methyltransferase inhibition; O96028; NSD2 peptide methylation, AlphaScreen, 120 min; inhibition, % at 12.5 µM; hit rate 0.54% among 310,000; in the data active = inhibition above about 50%
V-ATPase pH = alters yeast V-ATPase proton transport | S. cerevisiae, pHLuorin cytosolic pH fluorescence | response, % at 10 µM | hit rate 0.37% among 350,000; in the data active = response mostly above about 7.3%, no sharp cut-off; inactive = mostly below about 5.4%; note: actives read high
GC-B act = GC-B (human) receptor activation. activation, % at 10 µM. AID 1920062. HEK293-GC-B cells, CNP EC30, cGMP TR-FRET; 0% at EC30 CNP, 100% saturating CNP. hit rate 0.11% among 370,000. P20594;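 active = activation at 10 µM reaching about 35% in either raw or pattern-adjusted values, limit read from the data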
Target sequence (P20594 whole entry, looked up): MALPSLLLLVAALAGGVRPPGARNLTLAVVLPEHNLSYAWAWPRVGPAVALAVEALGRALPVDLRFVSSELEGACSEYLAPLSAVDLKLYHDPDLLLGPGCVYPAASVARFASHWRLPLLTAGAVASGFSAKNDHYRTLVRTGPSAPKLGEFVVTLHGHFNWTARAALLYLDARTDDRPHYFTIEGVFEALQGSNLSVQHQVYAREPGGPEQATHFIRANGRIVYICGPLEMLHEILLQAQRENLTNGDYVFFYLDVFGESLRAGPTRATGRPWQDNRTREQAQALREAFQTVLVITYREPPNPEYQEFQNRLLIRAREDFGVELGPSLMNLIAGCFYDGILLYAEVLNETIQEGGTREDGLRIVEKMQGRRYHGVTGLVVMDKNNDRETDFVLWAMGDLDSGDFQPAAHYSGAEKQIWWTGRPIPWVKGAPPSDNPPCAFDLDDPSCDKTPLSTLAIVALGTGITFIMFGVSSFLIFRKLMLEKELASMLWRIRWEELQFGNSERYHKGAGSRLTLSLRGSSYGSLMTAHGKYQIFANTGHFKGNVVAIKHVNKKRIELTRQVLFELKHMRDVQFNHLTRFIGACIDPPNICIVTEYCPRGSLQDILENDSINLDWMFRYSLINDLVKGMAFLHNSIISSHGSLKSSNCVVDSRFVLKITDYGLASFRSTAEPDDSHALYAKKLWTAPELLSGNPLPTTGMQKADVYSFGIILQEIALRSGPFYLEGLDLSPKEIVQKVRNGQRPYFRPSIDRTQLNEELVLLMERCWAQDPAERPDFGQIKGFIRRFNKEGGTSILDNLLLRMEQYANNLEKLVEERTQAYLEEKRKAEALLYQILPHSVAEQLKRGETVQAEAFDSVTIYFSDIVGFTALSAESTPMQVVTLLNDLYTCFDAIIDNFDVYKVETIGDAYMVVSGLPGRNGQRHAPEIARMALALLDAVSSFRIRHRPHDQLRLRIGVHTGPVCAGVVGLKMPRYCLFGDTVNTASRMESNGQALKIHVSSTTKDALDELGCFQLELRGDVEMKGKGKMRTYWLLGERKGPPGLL
Cmpd fluor yeast = flagged as fluorescent in efflux inhibitor counter-screen; shares compounds with Efflux pump inh; S. cerevisiae AD/pABC3, compound fluorescence, flow cytometry; hit rate 4% among 1,700; AID 588517; fluorescence ratio to DMSO, % at 10 µM;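 active = fluorescence ratio to DMSO above its plate's cutoff, the plate mean ratio plus 5 SD, cut at about 210% in these data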;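 note: unstained yeast with no Nile Red so the signal is compound autofluorescence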
Mdr1 pump inh = inhibitors of Candida albicans Mdr1 efflux pump. AID 588518. shares compounds with Efflux pump inh. S. cerevisiae AD/CaMDR1, Nile Red efflux, flow cytometry. inhibition, % at 10 µM. hit rate 1% among 1,700; in the data active = inhibition above about 26%;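 note: 0% = DMSO vehicle and 100% = reference inhibitor; higher means more Nile Red retained so more efflux inhibition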
CaCdr2 efflux inh = blocks the Candida albicans Cdr2 efflux pump in yeast. shares compounds with Efflux pump inh. S. cerevisiae AD/CaCDR2, Nile Red retention, flow cytometry. Nile Red retention ratio vs DMSO, % at 10 µM. hit rate 4% among 1,700. AID 588520; in the data active = Nile Red retention ratio vs DMSO above about 190%;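 note: higher ratio means more blocking of Cdr2 efflux of the dye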
CaCdr1 efflux inh = Candida Cdr1 efflux pump inhibition. AID 588522. inhibition, % at 10 µM. S. cerevisiae AD/CaCDR1, Nile Red efflux, flow cytometry. hit rate 1% among 1,700. shares compounds with Efflux pump inh;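 active = inhibition above the screen-wide mean plus twice its standard deviation, cut at about 32% in these data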
* = called active by the depositor. Hits are enriched below; roughly 1.6% of the tested compounds scored in any of these assays.

What do the screens show for `O=C(NCCC1=CCCCC1)C1CCCN(S(=O)(=O)c2cccnc2)C1` (stereo not given)?
Efflux pump inh: 0.1; NPR1 activator: 3.1; Rce1 inhib: inactive; V-ATPase pH: -1.8; GC-B act: 0.5

Results for O=C(CN1CCN(Cc2ccccc2Cl)CC1)N=Nc1c(O)[nH]c2ccccc12 ?
Efflux pump inh: 12.7*; NPR1 activator: 6.3; Rce1 inhib: inactive; NSD2 HMT inh: 2.3; V-ATPase pH: 2.2; GC-B act: 1.8; Cmpd fluor yeast: 106.9; Mdr1 pump inh: -0.2; CaCdr2 efflux inh: 98.7; CaCdr1 efflux inh: 0.0

How did O=C(Cc1c2ccccc2nc2ccccc12)c1ccccc1 do in these assays?
Efflux pump inh: 15.2*; NPR1 activator: 0.9; Rce1 inhib: inactive; NSD2 HMT inh: 1.1; V-ATPase pH: 2.2; GC-B act: -5.0; Cmpd fluor yeast: 92.1; Mdr1 pump inh: -0.1; CaCdr2 efflux inh: 105.7; CaCdr1 efflux inh: -0.1

What do the screens show for `COc1cccc2c(NCc3ccccc3)nc(-n3c(N)nc4ccccc43)nc12`?
NPR1 activator: 0.6; NSD2 HMT inh: -0.5; GC-B act: -0.6

Results for O=C(/C=C/c1ccc(Cl)cc1)c1cccnc1 ?
Efflux pump inh: 0.1; NPR1 activator: -11.3; Rce1 inhib: inactive; NSD2 HMT inh: 1.7; V-ATPase pH: 0.7; GC-B act: -16.2

What do the screens show for `Cc1ccc(SCC(=O)N(Cc2nc(-c3ccccc3)no2)C(C)C)cc1`?
Efflux pump inh: 1.5*; NPR1 activator: 1.6; Rce1 inhib: inactive; NSD2 HMT inh: -3.2; V-ATPase pH: -1.0; GC-B act: 3.2; Cmpd fluor yeast: 98.9; Mdr1 pump inh: 0.2; CaCdr2 efflux inh: 106.3; CaCdr1 efflux inh: 0.0

What do the screens show for `CCC(C)C(=O)Nc1nnc(CCc2ccccc2)s1` (stereo not given)?
Efflux pump inh: 1.2*; NPR1 activator: 1.0; Rce1 inhib: inactive; NSD2 HMT inh: -2.5; V-ATPase pH: 1.4; GC-B act: -1.2; Cmpd fluor yeast: 106.8; Mdr1 pump inh: 0.0; CaCdr2 efflux inh: 95.4; CaCdr1 efflux inh: -0.2

Results for Cc1ccc(OCC(=O)Nc2cnn(CCCC(=O)O)c2)c([N+](=O)[O-])c1 ?
Efflux pump inh: 3.9*; NPR1 activator: -0.2; Rce1 inhib: inactive; NSD2 HMT inh: -3.0; V-ATPase pH: -3.2; GC-B act: -3.0; Cmpd fluor yeast: 148.7; Mdr1 pump inh: 1.8; CaCdr2 efflux inh: 93.0; CaCdr1 efflux inh: 0.0

Results for CCCC1CCC2(CC1)CCC2OC(=O)Nc1cccc(C(F)(F)F)c1 (stereo not given) ?
NPR1 activator: -1.8; GC-B act: -8.6

How did Cc1cccc(C(=O)Nc2nnc(SCC(=O)Nc3ccc4c(c3)oc3ccccc34)s2)c1 do in these assays?
Efflux pump inh: 4.2*; NPR1 activator: -1.3; Rce1 inhib: inactive; V-ATPase pH: 3.3; GC-B act: 2.9; Cmpd fluor yeast: 91.9; Mdr1 pump inh: 0.3; CaCdr2 efflux inh: 114.4; CaCdr1 efflux inh: 0.3

Results for C[C@@]12C(=O)Nc3cc(Cl)ccc3C(=O)N1[C@H]1c3cc(Cl)ccc3OC[C@@H]1[C@@H]2c1ccccc1 ?
Efflux pump inh: 0.1; NPR1 activator: 0.4; V-ATPase pH: 3.7; GC-B act: 5.6; Cmpd fluor yeast: 96.6; Mdr1 pump inh: -0.1; CaCdr2 efflux inh: 101.8; CaCdr1 efflux inh: 0.0

How did O=C(CSc1nnc(Cc2cccs2)n1-c1ccc(Cl)cc1)Nc1ccc(OCc2ccccc2)cc1 do in these assays?
NPR1 activator: -3.9; NSD2 HMT inh: -0.9; GC-B act: -0.3

How did COC(=O)[C@]12C[C@H](CC(=O)NCc3cccs3)C(=O)N(CCc3ccc(OC)c(OC)c3)C1=C[C@H](COCc1ccccc1)O[C@@H]2C do in these assays?
NPR1 activator: -3.2; GC-B act: 3.7

Results for Cc1oc(-c2ccccc2)cc1C(=O)Nc1cccc(/C=C\C(=O)O)c1 ?
Efflux pump inh: 0.0; NPR1 activator: -4.0; Rce1 inhib: inactive; NSD2 HMT inh: 0.3; V-ATPase pH: -0.8; GC-B act: -3.5

What do the screens show for `O=C1/C(=C\c2ccco2)CCC/C1=C\c1ccco1`?
Efflux pump inh: 60.2*; NPR1 activator: -2.6; Rce1 inhib: inactive; NSD2 HMT inh: 21.7; V-ATPase pH: -2.8; GC-B act: -0.2; Cmpd fluor yeast: 98.3; Mdr1 pump inh: 0.1; CaCdr2 efflux inh: 105.1; CaCdr1 efflux inh: 0.2

What do the screens show for `COc1cc2c(cc1O)CCN(C(=O)c1ccco1)C2C` (stereo not given)?
Efflux pump inh: 1.2*; NPR1 activator: 2.2; Rce1 inhib: inactive; NSD2 HMT inh: -0.1; V-ATPase pH: -0.3; GC-B act: 1.2; Cmpd fluor yeast: 96.6; Mdr1 pump inh: -0.1; CaCdr2 efflux inh: 110.3; CaCdr1 efflux inh: 0.0

Results for O=C(c1cc(COc2cccc(C(F)(F)F)c2)on1)N1CCC(c2ccncc2)CC1 ?
Efflux pump inh: 0.5*; NPR1 activator: -1.2; Rce1 inhib: inactive; NSD2 HMT inh: -0.4; V-ATPase pH: -0.8; GC-B act: -3.0; Cmpd fluor yeast: 146.1; Mdr1 pump inh: 3.5; CaCdr2 efflux inh: 206.4*; CaCdr1 efflux inh: 2.6

Results for O=C(CSc1nnc(-c2ccccc2O)n1Cc1ccccc1)NNC(=O)c1ccccc1O ?
Efflux pump inh: 29.0*; NPR1 activator: -1.8; Rce1 inhib: inactive; NSD2 HMT inh: -0.6; V-ATPase pH: 2.2; GC-B act: -11.8; Cmpd fluor yeast: 90.8; Mdr1 pump inh: -0.1; CaCdr2 efflux inh: 97.5; CaCdr1 efflux inh: -0.1

How did O=C(COc1ccccc1Cl)c1ccc[nH]1 do in these assays?
Efflux pump inh: 0.7*; NPR1 activator: 0.8; Rce1 inhib: inactive; NSD2 HMT inh: -3.6; V-ATPase pH: 1.4; GC-B act: 3.7; Cmpd fluor yeast: 96.2; Mdr1 pump inh: 0.0; CaCdr2 efflux inh: 109.4; CaCdr1 efflux inh: 0.4

Results for O=C(Nc1c(-c2ccc(C(F)(F)F)cc2)nc2ncccn12)C1CC1 ?
NPR1 activator: 1.1; GC-B act: 3.1

How did O=C(CN1CCOCC1)NCCc1ccccc1 do in these assays?
Efflux pump inh: 0.0; NPR1 activator: -1.2; Rce1 inhib: inactive; NSD2 HMT inh: -0.6; V-ATPase pH: 1.6; GC-B act: 5.3

What do the screens show for `Cc1cc(C)cc(NC(=O)c2ccc(NC3=NC4CS(=O)(=O)CC4S3)cc2)c1` (stereo not given)?
Efflux pump inh: 0.9*; NPR1 activator: -0.2; Rce1 inhib: inactive; V-ATPase pH: -0.4; GC-B act: 1.5; Cmpd fluor yeast: 83.3; Mdr1 pump inh: -0.2; CaCdr2 efflux inh: 95.4; CaCdr1 efflux inh: -0.3
